Bioassay records (PubChem)
This is one part of a sample in which hits are shown more often than they occur.
C diff HTS = C. difficile growth inhibition | Clostridium difficile clinical isolate growth, OD600, 24 h; hits give low values | growth activity, negative = inhibition, % at 16 µg/mL (by protocol) | 0.25% of 86,000 active;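 active means mean growth activity at or below -80% and every replicate also at or below -80%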
Of the large screens only hits and unclear results are named; the others gave an inactive call; ! = a repeat was not active.

C[C@@H]1CCCCO[C@H](CN(C)CC2CCCCC2)[C@H](C)CN([C@H](C)CO)C(=O)c2cc(NC(=O)Nc3ccc(C(F)(F)F)cc3)ccc2O1	C diff HTS -103
COc1ccc(C#Cc2ccc([C@H]3[C@@H](CO)N4CCCCN(C(=O)Nc5ccc(F)cc5)C[C@H]34)cc2)cc1	none
CO[C@H]1CN(C)C(=O)c2ccc(NC(=O)Nc3ccc(Cl)c(Cl)c3)cc2OC[C@H](C)NC[C@@H]1C	C diff HTS -99
O=C(C[C@@H]1CC[C@@H]2[C@H](COC[C@H](O)CN2C(=O)Nc2ccc(Cl)cc2)O1)NCC1CC1	none
C[C@H]1CCCCO[C@@H](CN(C)C(=O)CCC(F)(F)F)[C@@H](C)CN([C@@H](C)CO)C(=O)c2cc(NC(=O)NC3CCCCC3)ccc2O1	none
C[C@@H]1CN([C@@H](C)CO)C(=O)c2cc(NC(=O)Nc3ccc(C(F)(F)F)cc3)ccc2O[C@@H](C)CCCCO[C@@H]1CN(C)CC1CCCCC1	none
C[C@@H]1CCCCO[C@H](CN(C)CC2CCCCC2)[C@@H](C)CN([C@H](C)CO)C(=O)c2cc(NC(=O)Nc3ccc(C(F)(F)F)cc3)ccc2O1	none
O=C(C[C@H]1CC[C@@H]2[C@H](COC[C@H](O)CN2C(=O)Nc2ccc(C(F)(F)F)cc2)O1)NCC1CCCCC1	C diff HTS -102!
COc1ccc(S(=O)(=O)N(C)C[C@H]2Oc3ccc(NS(C)(=O)=O)cc3CC(=O)N([C@H](C)CO)C[C@H]2C)cc1	none
COc1cccc(-c2ccc3c(c2)[C@H]2[C@H](CCN2C(=O)c2ccccc2F)[C@H](CO)N3C)c1	none
CO[C@@H]1CN(C)C(=O)c2ccc(NC(=O)Nc3ccc(F)cc3)cc2OC[C@H](C)NC[C@@H]1C	none
O=C(C[C@@H]1CC[C@@H]2[C@H](COC[C@@H](O)CN2C(=O)Nc2ccc(Cl)cc2)O1)NCC1CCCCC1	none
CN(C)CCCNC(=O)C[C@@H]1CC[C@H]2[C@@H](COc3ccc(NC(=O)c4cccc(F)c4)cc3C(=O)N2C)O1	none
CCCN1[C@H](C(=O)NCCc2cn(C)cn2)[C@@H](CO)[C@@H]2Cn3c(ccc(-c4ccccc4)c3=O)[C@@H]21	none
O=C(Nc1ccccc1F)N1CCCCN2[C@@H](CO)[C@@H](c3ccc(/C=C/c4ccccc4)cc3)[C@@H]2C1	C diff HTS -96
O=C(Nc1ccc(Cl)cc1)N1C[C@H]2[C@@H](c3ccccc31)[C@@H](CO)N2C(=O)c1cccnc1	none
CN1c2ccc(Br)cc2[C@H]2[C@H](CCN2C(=O)Nc2cccc(F)c2)[C@H]1CO	none
CC(C)C#Cc1cnc2c(c1)C(=O)N([C@@H](C)CO)C[C@H](C)[C@H](CN(C)C(=O)Nc1ccccc1)O2	none
CCNC(=O)C[C@H]1CC[C@@H]2[C@H](COc3ccc(NC(=O)Nc4cccc(C)c4)cc3C(=O)N2C)O1	none
CN1CCN(C(=O)C[C@H]2CC[C@H]3[C@@H](COC[C@@H](O)CN3C(=O)C3CC3)O2)CC1	none
C[C@@H]1CCCCO[C@@H](CN(C)CC2CC2)[C@H](C)CN([C@H](C)CO)C(=O)c2cc(NC(=O)Nc3ccc(C(F)(F)F)cc3)ccc2O1	none
CO[C@H]1CN(C)C(=O)c2ccc(NC(=O)Nc3cc(Cl)cc(Cl)c3)cc2OC[C@H](C)NC[C@@H]1C	none
C[C@@H]1CN([C@H](C)CO)C(=O)c2cc(NC(=O)Cc3ccccc3)ccc2O[C@@H](C)CCCCO[C@H]1CN(C)Cc1ccccc1	none
CNC[C@@H]1Oc2ccc(NC(=O)CCN3CCOCC3)cc2C(=O)N([C@H](C)CO)C[C@@H]1C	none
O=C(C[C@H]1CC[C@@H]2[C@H](COC[C@H](O)CN2C(=O)Nc2ccc(F)cc2)O1)NCC1CC1	none
CCC(=O)N1CC2(C1)[C@H](c1ccccc1)[C@@H](CO)N2C(=O)NC(C)C	none
C[C@H]1CN([C@@H](C)CO)C(=O)Cc2cc(NC(=O)Cn3cnnn3)ccc2O[C@@H]1CN(C)S(C)(=O)=O	none
CCN1[C@H](C(=O)N2CCCCC2)[C@@H](CO)[C@@H]2Cn3c(ccc(-c4cccc(F)c4)c3=O)[C@@H]21	none
COc1ccc(C#Cc2ccc([C@@H]3[C@@H](CO)N4CCCCN(C(=O)Nc5ccc(F)cc5)C[C@H]34)cc2)cc1	none
C[C@@H]1CN([C@H](C)CO)C(=O)c2cccc(NC(=O)Nc3ccc(C(F)(F)F)cc3)c2O[C@@H]1CN(C)Cc1ccc(Oc2ccccc2)cc1	none
Cc1ccc(-c2ccc([C@H]3[C@H](CO)N4CCCCN(C(=O)Nc5cccc(F)c5)C[C@@H]34)cc2)cc1	C diff HTS -99
COc1ccccc1-c1ccc2n(c1=O)C[C@@H]1[C@@H](CO)[C@H](C(=O)N3CCN(C)CC3)[C@H]2N1CC1CC1	none
O=C(C[C@H]1CC[C@H](NC(=O)Nc2ccc(F)cc2)[C@@H](CO)O1)NCc1ccccn1	none
C[C@H](CO)N1C[C@H](C)[C@H](CN(C)Cc2ccc(-c3ccccc3)cc2)Oc2ccc(NC(=O)CCN3CCOCC3)cc2C1=O	none
COc1ccc(CNC(=O)C[C@H]2C[C@@H]3c4cc(NC(=O)CC5CC5)ccc4O[C@@H]3[C@H](CO)O2)cc1	none
O=C(Nc1ccccc1F)N1CCCCN2[C@H](C1)[C@H](c1ccc(/C=C/c3ccccc3)cc1)[C@@H]2CO	none
CO[C@@H]1CN(C)C(=O)c2ccc(NC(=O)Nc3ccccc3)cc2OC[C@H](C)NC[C@@H]1C	none
COc1ccc2c3c(n(C)c2c1)[C@H](CO)N(C(=O)CN(C)C)CC31CCN(C(=O)CN(C)C)CC1	none
O=C(C[C@H]1CC[C@H]2[C@@H](COC[C@@H](O)CN2C(=O)Nc2ccc(C(F)(F)F)cc2)O1)NCC1CCCCC1	C diff HTS -101!
CN1c2ccc(Br)cc2[C@@H]2[C@@H](CCN2C(=O)Nc2ccc(F)cc2)[C@H]1CO	C diff HTS -98
O=C(NCC[C@@H]1CC[C@@H](NC(=O)C2CCCC2)[C@H](CO)O1)Nc1ccc(Cl)cc1	none
COc1ccc(NC(=O)N2CC[C@H]3[C@@H]2c2cc(Br)ccc2N(C)[C@H]3CO)cc1	C diff HTS -98
CO[C@@H]1CN(C)C(=O)c2cc(NC(=O)CC(F)(F)F)ccc2OC[C@@H](C)N(C(=O)c2ccccc2F)C[C@@H]1C	none
CC(=O)N1[C@@H]2Cn3c(ccc(C4=CCCC4)c3=O)[C@H]1[C@@H](C(=O)NCC1CC1)[C@@H]2CO	none
C[C@H]1CN([C@@H](C)CO)C(=O)c2cccc(NC(=O)Nc3ccccc3)c2O[C@@H]1CN(C)Cc1ccc(-c2ccccc2)cc1	none
C[C@@H]1CCCCO[C@@H](CN(C)S(=O)(=O)c2cn(C)cn2)[C@@H](C)CN([C@@H](C)CO)C(=O)c2cc(NC(=O)CCC(F)(F)F)ccc2O1	none
CO[C@H]1CN(C)C(=O)c2ccc(NC(=O)Nc3ccc(Cl)c(Cl)c3)cc2OC[C@H](C)NC[C@H]1C	C diff HTS -97
COc1ccc(-c2ccc3c(c2)[C@H]2[C@H](CCN2C(=O)c2ccccc2F)[C@H](CO)N3C)cc1	none
CCCN(C)C[C@H]1OCCCC[C@@H](C)Oc2ccc(NC(=O)Nc3ccc(C(F)(F)F)cc3)cc2C(=O)N([C@@H](C)CO)C[C@H]1C	C diff HTS -107
C[C@@H]1CN([C@@H](C)CO)C(=O)c2cccc(NC(=O)Nc3ccc(C(F)(F)F)cc3)c2O[C@@H]1CN(C)Cc1ccc(Oc2ccccc2)cc1	C diff HTS -96
O=C(Nc1ccccc1F)N1CCCCN2[C@H](CO)[C@@H](c3ccc(/C=C/c4ccccc4)cc3)[C@@H]2C1	none
CN1c2ccc(Br)cc2[C@@H]2[C@@H](CCN2C(=O)Nc2ccc(F)cc2)[C@@H]1CO	none
[N-]=[N+]=NCc1ccccc1C[C@]1(C(=O)N2CCCCC2)COC(c2ccc(OCCCO)cc2)=N1	none
COc1ccc(NC(=O)N2CC[C@@H]3[C@H]2c2cc(Br)ccc2N(C)[C@H]3CO)cc1	none
C[C@@H]1CN([C@H](C)CO)C(=O)c2cccc(NC(=O)Nc3ccccc3)c2O[C@@H]1CN(C)S(=O)(=O)c1ccccc1	none
